Assay results from PubChem BioAssay (EPA / NIEHS).
Calls of active or inactive are those of the source. How the source made its calls: active means hit-call score of the fitted dose curve at least 0.9, where 1 is the maximum; inactive means score below 0.9.

What was measured:
[1] = ATG_GRE_CIS: Attagene CIS-FACTORIAL HepG2 Assay for human Glucocorticoid Response Elements (GRE) (AID 2282947); settings: HepG2 GRE cis-reporter, Attagene multiplex mRNA; actives raise or lower the signal
Procedure, shortened: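 Fluorescence intensity of reporter-specific cDNA fragments, separated by capillary electrophoresis, provides the signal. Constructs carry cis-regulating promoters in transiently transfected HepG2 liver cells; 24 h incubation; fitting is bidirectional against DMSO.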

[2] = ATG_ISRE_CIS: Attagene CIS-FACTORIAL HepG2 Assay for human Interferon Regulatory Factor 1 (IRF1) binding to an Interferon-Stimulated Response Element (ISRE) (AID 2282948); settings: HepG2 ISRE cis-reporter (Attagene), mRNA transcription readout; actives raise or lower the signal
Procedure, shortened: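 Signal reflects induction or loss of ISRE-linked reporter mRNA in transiently transfected HepG2 cells after a 24 h treatment, detected by fluorescent RT-PCR fragments on capillary electrophoresis and normalised to DMSO.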

[3] = ATG_M_32_CIS: Attagene CIS-FACTORIAL HepG2 Assay for M32 Transcription Factor (Internal Marker) (AID 2282949); settings: HepG2 Attagene cis-factorial M32 reporter, mRNA; actives raise or lower the signal;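 further: background control marker of the multiplexed CIS panel rather than a real target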
Procedure, shortened: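 HepG2 human liver cells transiently transfected with cis-promoter-driven multiple reporter transcription units, dosed 24 h. Reporter mRNA quantified by RT-PCR, FAM-labelled primer extension, HpaI digest and capillary electrophoresis; bidirectional fit versus DMSO baseline.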

[4] = ATG_M_06_CIS: Attagene CIS-FACTORIAL HepG2 Assay for M06 Transcription Factor (Internal Marker) (AID 2282950); settings: HepG2 Attagene CIS-FACTORIAL M06 internal marker reporter; actives raise or lower the signal
Procedure, shortened: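 Terse: HepG2, transient MRTU transfection (FuGene 6), 24 h dosing; total RNA, oligo(dT) RT, PCR, FAM label, HpaI cut, capillary electrophoresis; bidirectional fit vs DMSO baseline; background-control endpoint.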

[5] = target: Hypoxia-inducible factor 1-alpha (Homo sapiens) (UniProt Q16665); experiment: ATG_HIF1a_CIS: Attagene CIS-FACTORIAL HepG2 Assay for human Hypoxia Inducible Factor 1 (HIF1A) (AID 2282951); settings: HepG2 Attagene cis-factorial HIF1a reporter transcription; actives raise or lower the signal
Chain of Hypoxia-inducible factor 1-alpha (Homo sapiens) (Q16665 whole entry, looked up): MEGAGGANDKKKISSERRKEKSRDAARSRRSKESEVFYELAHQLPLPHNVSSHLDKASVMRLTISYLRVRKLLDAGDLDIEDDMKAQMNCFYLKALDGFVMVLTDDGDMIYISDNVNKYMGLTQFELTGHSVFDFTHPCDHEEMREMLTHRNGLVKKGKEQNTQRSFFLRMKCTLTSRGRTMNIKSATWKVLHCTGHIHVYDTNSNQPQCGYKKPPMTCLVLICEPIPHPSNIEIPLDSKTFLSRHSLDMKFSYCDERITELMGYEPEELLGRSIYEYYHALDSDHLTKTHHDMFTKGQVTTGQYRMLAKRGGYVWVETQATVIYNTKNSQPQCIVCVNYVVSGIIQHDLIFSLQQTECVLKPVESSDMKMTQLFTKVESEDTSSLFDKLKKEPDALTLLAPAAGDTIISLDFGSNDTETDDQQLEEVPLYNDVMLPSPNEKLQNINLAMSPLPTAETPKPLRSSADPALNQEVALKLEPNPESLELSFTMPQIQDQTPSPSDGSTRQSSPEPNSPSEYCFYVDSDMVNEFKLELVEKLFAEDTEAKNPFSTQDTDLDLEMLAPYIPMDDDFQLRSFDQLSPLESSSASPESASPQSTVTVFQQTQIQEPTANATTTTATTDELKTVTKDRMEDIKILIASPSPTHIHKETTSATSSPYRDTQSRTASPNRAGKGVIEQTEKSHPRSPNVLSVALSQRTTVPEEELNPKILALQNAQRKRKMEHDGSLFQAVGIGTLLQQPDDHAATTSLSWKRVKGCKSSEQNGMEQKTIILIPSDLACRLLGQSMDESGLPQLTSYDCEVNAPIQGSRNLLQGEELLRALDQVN
Procedure, shortened: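 RT-PCR/capillary electrophoresis fluorescence readout of reporter transcripts from endogenous-TF-driven cis elements in transfected HepG2 cells, 24 h exposure; activity fitted in both directions against DMSO controls.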

[6] = target: Hepatocyte nuclear factor 6 (Homo sapiens) (UniProt Q9UBC0); experiment: ATG_HNF6_CIS: Attagene CIS-FACTORIAL HepG2 Assay for human Hepatocyte Nuclear Factor 6 (HNF6) (AID 2282952); settings: HepG2 Attagene cis-factorial HNF6 reporter transcription; actives raise or lower the signal
Chain of Hepatocyte nuclear factor 6 (Homo sapiens) (Q9UBC0 whole entry, looked up, the tested form may be a part): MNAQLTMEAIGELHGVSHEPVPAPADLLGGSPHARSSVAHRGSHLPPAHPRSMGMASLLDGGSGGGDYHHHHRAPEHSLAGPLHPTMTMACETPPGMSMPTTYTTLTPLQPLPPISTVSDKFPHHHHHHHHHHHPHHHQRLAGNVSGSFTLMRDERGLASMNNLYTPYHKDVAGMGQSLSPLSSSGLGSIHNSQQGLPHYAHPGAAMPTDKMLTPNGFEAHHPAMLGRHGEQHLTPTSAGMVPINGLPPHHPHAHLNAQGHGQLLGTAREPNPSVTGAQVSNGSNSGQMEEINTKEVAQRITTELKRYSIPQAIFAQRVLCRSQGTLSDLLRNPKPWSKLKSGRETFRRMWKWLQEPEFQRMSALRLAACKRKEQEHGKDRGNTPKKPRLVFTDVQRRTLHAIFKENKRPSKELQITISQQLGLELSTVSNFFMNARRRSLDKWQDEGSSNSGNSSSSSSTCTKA
Procedure, shortened: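 Readout: fluorescent reporter-transcript fragments resolved by capillary electrophoresis after RT-PCR, reflecting endogenous factor activity in transfected HepG2. Exposure 24 h. Gain or loss of signal fitted bidirectionally against DMSO.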

[7] = ATG_MRE_CIS: Attagene CIS-FACTORIAL HepG2 Assay for human Metal Responsive Element (MRE) (AID 2282954); settings: HepG2 MRE cis-reporter transcription, Attagene multiplex; actives raise or lower the signal
Procedure, shortened: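 Measured here is mRNA induction from an MRE cis-element reporter in HepG2 after 24 h, quantified by fluorescence of labelled RT-PCR products on capillary electrophoresis; gain- and loss-of-signal fits use DMSO as baseline.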

[8] = ATG_PBREM_CIS: Attagene CIS-FACTORIAL HepG2 Assay for human Phenobarbital-responsive Enhancer Module (PBREM) (AID 2282955); settings: HepG2 PBREM cis-reporter, Attagene multiplexed transcription; actives raise or lower the signal
Procedure, shortened: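 Reporter mRNA read by RT-PCR, 6-FAM primer extension, HpaI digestion and capillary electrophoresis. Transfected HepG2 cells, 24 h compound exposure. Gain or loss of signal fitted bidirectionally relative to DMSO baseline.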

[9] = target: Heat shock factor protein 1 (Homo sapiens) (UniProt Q00613); experiment: ATG_HSE_CIS: Attagene CIS-FACTORIAL HepG2 Assay for human Heat Shock Transcription Factor 1 (HSE) (AID 2282953); settings: HepG2 HSE cis-reporter, Attagene RNA transcription; actives raise or lower the signal
Chain of Heat shock factor protein 1 (Homo sapiens) (Q00613 whole entry, looked up, the tested form may be a part): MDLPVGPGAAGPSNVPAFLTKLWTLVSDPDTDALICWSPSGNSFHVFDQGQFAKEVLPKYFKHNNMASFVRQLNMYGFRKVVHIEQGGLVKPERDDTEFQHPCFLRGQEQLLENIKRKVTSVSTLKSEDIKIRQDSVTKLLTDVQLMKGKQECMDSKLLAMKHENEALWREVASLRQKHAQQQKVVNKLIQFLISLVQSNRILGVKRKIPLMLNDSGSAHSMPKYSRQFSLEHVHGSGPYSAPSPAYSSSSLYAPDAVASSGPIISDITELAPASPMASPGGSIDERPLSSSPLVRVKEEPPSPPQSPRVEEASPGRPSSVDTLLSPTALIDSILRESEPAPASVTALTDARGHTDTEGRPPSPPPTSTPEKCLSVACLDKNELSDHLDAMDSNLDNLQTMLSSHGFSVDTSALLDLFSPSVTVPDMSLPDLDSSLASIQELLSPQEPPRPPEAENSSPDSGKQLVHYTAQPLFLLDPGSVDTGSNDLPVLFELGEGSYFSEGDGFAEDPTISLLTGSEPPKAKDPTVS
Procedure, shortened: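 Read-out: fluorescence of reporter-specific RT-PCR fragments separated by capillary electrophoresis. HepG2 carrying transfected cis-element reporter units; 24 h dosing; activity fitted in both directions relative to DMSO baseline.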

## CC(C)=CCC[C@](C)(O)[C@@H]1CC=C(C)CC1
[1]
  outcome: inactive
[2]
  outcome: inactive
[3]
  outcome: inactive
[4]
  outcome: inactive
[5]
  outcome: inactive
[6]
  outcome: inactive
[7]
  outcome: inactive
[8]
  outcome: inactive

## O=[N+]([O-])c1cc(C(F)(F)F)ccc1Cl
[1]
  outcome: inactive
[2]
  outcome: inactive
[3]
  outcome: inactive
[4]
  outcome: inactive
[5]
  outcome: inactive
[6]
  outcome: inactive
[7]
  outcome: inactive
[8]
  outcome: inactive

## Cc1ccccc1C=O
[1]
  outcome: inactive
[2]
  outcome: inactive
[3]
  outcome: inactive
[4]
  outcome: inactive
[5]
  outcome: inactive
[6]
  outcome: inactive
[9]
  outcome: inactive
[7]
  outcome: inactive
[8]
  outcome: inactive

## Nc1cc(Cl)c(O)c(Cl)c1
[1]
  outcome: inactive
[2]
  AC50: 100 µM (active)
[3]
  outcome: inactive
[4]
  outcome: inactive
[5]
  outcome: inactive
[6]
  outcome: inactive
[9]
  AC50: 142 µM (active)
[7]
  AC50: 79 µM (active)
[8]
  AC50: 84.9 µM (active)

## CCCCCCCCCCN
[1]
  outcome: inactive
[2]
  outcome: inactive
[3]
  outcome: inactive
[4]
  outcome: inactive
[5]
  outcome: inactive
[6]
  outcome: inactive
[9]
  outcome: inactive
[7]
  outcome: inactive
[8]
  outcome: inactive

## S=C(S)NCCNC(=S)S
[1]
  outcome: inactive
[2]
  outcome: inactive
[3]
  outcome: inactive
[4]
  outcome: inactive
[6]
  outcome: inactive
[9]
  outcome: inactive
[7]
  outcome: inactive

## FC1(F)C(F)(F)C(F)(F)C2(F)C(F)(C1(F)F)C(F)(F)C(F)(F)C1(F)C(F)(F)C(F)(F)C(F)(F)C(F)(F)C12F (configuration not stated)
[1]
  outcome: inactive
[2]
  outcome: inactive
[3]
  outcome: inactive
[4]
  outcome: inactive
[5]
  outcome: inactive
[6]
  outcome: inactive
[7]
  outcome: inactive
[8]
  outcome: inactive

## COc1cc(C)cc(O)c1
[1]
  outcome: inactive
[2]
  outcome: inactive
[3]
  outcome: inactive
[4]
  outcome: inactive
[5]
  outcome: inactive
[6]
  outcome: inactive
[7]
  outcome: inactive
[8]
  outcome: inactive

## C=CC[N+](C)(C)CC=C
[1]
  outcome: inactive
[2]
  outcome: inactive
[3]
  outcome: inactive
[4]
  outcome: inactive
[5]
  outcome: inactive
[6]
  outcome: inactive
[7]
  outcome: inactive

## CC(C)(COC(=O)c1ccccc1)COC(=O)c1ccccc1
[1]
  outcome: inactive
[2]
  outcome: inactive
[3]
  outcome: inactive
[4]
  outcome: inactive
[5]
  AC50: 47.2 µM (active)
[6]
  outcome: inactive
[7]
  outcome: inactive
[8]
  outcome: inactive

## CCCCCCCCCCCCN
[1]
  outcome: inactive
[2]
  outcome: inactive
[3]
  outcome: inactive
[4]
  outcome: inactive
[5]
  outcome: inactive
[6]
  outcome: inactive
[7]
  outcome: inactive
[8]
  outcome: inactive

## CC(=O)OCCOC(C)=O
[1]
  outcome: inactive
[2]
  outcome: inactive
[3]
  outcome: inactive
[4]
  outcome: inactive
[5]
  outcome: inactive
[6]
  outcome: inactive
[9]
  outcome: inactive
[7]
  outcome: inactive
[8]
  outcome: inactive

## CCCc1ccccc1O
[1]
  outcome: inactive
[2]
  outcome: inactive
[3]
  outcome: inactive
[4]
  outcome: inactive
[5]
  outcome: inactive
[6]
  outcome: inactive
[7]
  outcome: inactive
[8]
  outcome: inactive

## O=C(O)c1ccc(C(=O)O)cc1
[1]
  outcome: inactive
[2]
  outcome: inactive
[3]
  outcome: inactive
[5]
  outcome: inactive
[6]
  outcome: inactive
[7]
  outcome: inactive

## O=C=NC1CCC(CC2CCC(N=C=O)CC2)CC1 (configuration not stated)
[1]
  outcome: inactive
[2]
  outcome: inactive
[3]
  AC50: 164 µM (active)
[4]
  outcome: inactive
[6]
  outcome: inactive
[7]
  outcome: inactive

## CC1(C)[C@@H]2CC[C@@]1(C)[C@H](O)C2
[1]
  outcome: inactive
[2]
  outcome: inactive
[3]
  outcome: inactive
[4]
  outcome: inactive
[6]
  outcome: inactive
[9]
  outcome: inactive
[7]
  outcome: inactive
[8]
  outcome: inactive

## CC1CC(OC(=O)c2ccccc2O)CC(C)(C)C1 (configuration not stated)
[1]
  outcome: inactive
[2]
  outcome: inactive
[3]
  outcome: inactive
[4]
  outcome: inactive
[6]
  outcome: inactive
[9]
  outcome: inactive
[7]
  outcome: inactive
[8]
  outcome: inactive

## CC(C)[C@@H]1CC[C@@H](C)CC1=O
[2]
  outcome: inactive
[3]
  outcome: inactive
[4]
  outcome: inactive
[5]
  AC50: 38.4 µM (active)
[6]
  outcome: inactive
[9]
  outcome: inactive
[7]
  outcome: inactive

## NC(N)=NC(=O)c1nc(Cl)c(N)nc1N
[1]
  outcome: inactive
[2]
  AC50: 157 µM (active)
[3]
  outcome: inactive
[4]
  outcome: inactive
[6]
  outcome: inactive
[9]
  outcome: inactive
[7]
  outcome: inactive
[8]
  outcome: inactive

## CCCC1CCC(=O)O1 (configuration not stated)
[1]
  outcome: inactive
[2]
  outcome: inactive
[3]
  outcome: inactive
[5]
  outcome: inactive
[6]
  outcome: inactive
[9]
  outcome: inactive
[7]
  outcome: inactive
[8]
  outcome: inactive

## Cc1ccc(O)c(C(C)(C)C)c1
[1]
  AC50: 100 µM (active)
[2]
  outcome: inactive
[3]
  outcome: inactive
[5]
  outcome: inactive
[6]
  AC50: 156 µM (active)
[9]
  outcome: inactive
[7]
  AC50: 146 µM (active)

## O=C1OC2(c3cc(Br)c(O)c(Br)c3Oc3c2cc(Br)c(O)c3Br)c2c(Cl)c(Cl)c(Cl)c(Cl)c21
[1]
  outcome: inactive
[2]
  outcome: inactive
[3]
  outcome: inactive
[5]
  outcome: inactive
[6]
  outcome: inactive
[9]
  outcome: inactive
[7]
  AC50: 19.1 µM (active)
[8]
  outcome: inactive

## Nc1ccc(S(N)(=O)=O)cc1
[1]
  outcome: inactive
[2]
  outcome: inactive
[3]
  outcome: inactive
[5]
  outcome: inactive
[6]
  outcome: inactive
[7]
  outcome: inactive
[8]
  outcome: inactive

## CC(C)C1CCC(O)CC1 (configuration not stated)
[1]
  outcome: inactive
[2]
  outcome: inactive
[3]
  outcome: inactive
[5]
  outcome: inactive
[6]
  outcome: inactive
[9]
  outcome: inactive
[7]
  outcome: inactive

## C[C@]12CC[C@H]3[C@@H](CCC4=CC(=O)CC[C@@]43C)[C@@H]1CC[C@@H]2C(=O)CO
[1]
  outcome: inactive
[2]
  AC50: 100 µM (active)
[3]
  outcome: inactive
[4]
  outcome: inactive
[6]
  outcome: inactive
[9]
  AC50: 60.1 µM (active)
[7]
  AC50: 100 µM (active)
[8]
  AC50: 3.31 µM (active)

## CO[Si](C)(OC)c1ccccc1
[1]
  outcome: inactive
[2]
  outcome: inactive
[3]
  outcome: inactive
[5]
  outcome: inactive
[6]
  outcome: inactive
[7]
  outcome: inactive
[8]
  outcome: inactive

## Cc1ccc(C(=O)c2cc(O)c(O)c([N+](=O)[O-])c2)cc1
[1]
  outcome: inactive
[2]
  outcome: inactive
[3]
  outcome: inactive
[5]
  AC50: 27.4 µM (active)
[6]
  outcome: inactive
[9]
  outcome: inactive
[7]
  AC50: 130 µM (active)
[8]
  outcome: inactive

## COc1ccc(Cl)cc1C
[1]
  outcome: inactive
[2]
  outcome: inactive
[3]
  outcome: inactive
[5]
  outcome: inactive
[6]
  outcome: inactive
[9]
  outcome: inactive
[7]
  outcome: inactive

## CC(=O)Nc1ccc(CC(=O)O)cc1
[1]
  outcome: inactive
[2]
  outcome: inactive
[3]
  outcome: inactive
[4]
  outcome: inactive
[6]
  outcome: inactive
[9]
  outcome: inactive
[7]
  outcome: inactive

## O=C(O)c1cccc(C(F)(F)F)c1
[1]
  outcome: inactive
[2]
  outcome: inactive
[3]
  outcome: inactive
[5]
  outcome: inactive
[6]
  outcome: inactive
[7]
  outcome: inactive
[8]
  outcome: inactive

## C=C(C)C1CCC(C)CC1O (configuration not stated)
[2]
  outcome: inactive
[3]
  outcome: inactive
[4]
  outcome: inactive
[5]
  outcome: inactive
[6]
  outcome: inactive
[9]
  outcome: inactive
[7]
  outcome: inactive
